# PubChem BioAssay (EPA / NIEHS)
# Calls of active or inactive are those of the source. How the source made its calls: active means hit-call score of the fitted dose curve at least 0.9, where 1 is the maximum; inactive means score below 0.9.
# Experiments:
# Details in all cases: mRNA level, 48 h; actives raise or lower the signal
# CYP3A5 (gene 1577) = experiment: LTEA_HepaRG_CYP3A5: Life Technologies and Expression Analysis (LTEA) Assay for CYP3A5 using HepaRG (AID 2283493)
# Method in brief: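 mRNA levels were quantified by qRT-PCR on Fluidigm arrays and normalized to three housekeeping genes. Differentiated HepaRG cells received 48 h exposure (top 100 uM, half-log steps, 0.5% DMSO vehicle, duplicate); bidirectional fitting versus DMSO.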
# [1] = read-out: Fatty Acid-Binding Protein 1 (FABP1), FABP1 (gene 2168); experiment: LTEA_HepaRG_FABP1: Life Technologies and Expression Analysis (LTEA) Assay for Fatty Acid-Binding Protein 1 (FABP1) using HepaRG (AID 2283494)
# Method in brief: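 Values reflect bidirectional concentration-response fitting of FABP1 mRNA change against 0.5% DMSO controls. Human HepaRG cultures received eight half-log doses (top 100 uM) for 48 h; expression quantified by TaqMan qRT-PCR with housekeeping-gene normalization.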
# [2] = read-out: Cytochrome P450 4A22 (Homo sapiens) (UniProt Q5TCH4); experiment: LTEA_HepaRG_CYP4A22: Life Technologies and Expression Analysis (LTEA) Assay for Cytochrome P450 4A22 (CYP4A22) using HepaRG (AID 2283495)
# Method in brief: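 qRT-PCR of CYP4A22 mRNA (Fluidigm TaqMan, normalized to three housekeeping genes) after 48 h chemical exposure of HepaRG cells; 8-point half-log series, top 100 uM, 0.5% DMSO vehicle. Bidirectional curve fitting vs DMSO baseline.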
# [3] = read-out: Cytochrome P450 7A1 (Homo sapiens) (UniProt P22680); experiment: LTEA_HepaRG_CYP7A1: Life Technologies and Expression Analysis (LTEA) Assay for Cytochrome P450 7A1 (CYP7A1) using HepaRG (AID 2283496)
# Method in brief: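 HepaRG, 48 h exposure, 8-pt half-log series from 100 uM, 0.5% DMSO vehicle, duplicates. Readout: TaqMan qRT-PCR mRNA vs three housekeeping genes; bidirectional curve fit against DMSO baseline.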
# [4] = read-out: Glutathione S-Transferase (GSTA2), GSTA2 (gene 2939); experiment: LTEA_HepaRG_GSTA2: Life Technologies and Expression Analysis (LTEA) Assay for Glutathione S-Transferase (GSTA2) using HepaRG (AID 2283497)
# Method in brief: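 Oxidative-stress marker GSTA2 is quantified by TaqMan qRT-PCR in HepaRG cultures treated 48 h across an eight-point range to 100 uM. Expression is normalized to endogenous controls and compared with 0.5% DMSO vehicle.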
# [5] = read-out: Glutamate-cysteine ligase catalytic (GCLC), GCLC (gene 2729); experiment: LTEA_HepaRG_GCLC: Life Technologies and Expression Analysis (LTEA) Assay for Glutamate-cysteine ligase catalytic (GCLC) using HepaRG (AID 2283498)
# Method in brief: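 Oxidative-stress marker GCLC is measured as mRNA change in human HepaRG liver cells after 48 h chemical treatment in 0.5% DMSO, eight concentrations from 100 uM. Activity is fitted bidirectionally against vehicle.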
# [6] = read-out: growth arrest and DNA damage 45 (GADD45G), GADD45G (gene 10912); experiment: LTEA_HepaRG_GADD45G: Life Technologies and Expression Analysis (LTEA) Assay for growth arrest and DNA damage 45 (GADD45G) using HepaRG (AID 2283499)
# Method in brief: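 Differentiated human HepaRG cells in serum-free induction medium were exposed for 48 h to 8 half-log concentrations up to 100 uM in 0.5% DMSO, in duplicate. GADD45G mRNA was measured by TaqMan qRT-PCR, normalised to ACTB, GAPDH and POLR2A, and fitted bidirectionally against DMSO.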
# [7] = read-out: Glutathione S-transferase M3 (GSTM3), GSTM3 (gene 2947); experiment: LTEA_HepaRG_GSTM3: Life Technologies and Expression Analysis (LTEA) Assay for Glutathione S-transferase M3 (GSTM3) using HepaRG (AID 2283501)
# Method in brief: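 Differentiated HepaRG cells in serum-free induction medium were exposed in duplicate for 48 h to 8 half-log concentrations up to 100 uM in 0.5% DMSO. GSTM3 mRNA was measured by TaqMan qRT-PCR, normalized to ACTB/GAPDH/POLR2A, and fitted bidirectionally versus DMSO.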
# [8] = read-out: Heat shock 70 kDa protein 1 (HSPA1A), gene 3303; experiment: LTEA_HepaRG_HSPA1A: Life Technologies and Expression Analysis (LTEA) Assay for Heat shock 70 kDa protein 1 (HSPA1A) using HepaRG (AID 2283502)
# Method in brief: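 HSPA1A expression measured by qRT-PCR with ACTB/GAPDH/POLR2A normalization; curves fitted in both directions relative to DMSO vehicle. Exposure: 48 h in HepaRG cells, duplicate 8-point half-log series from 100 uM, 0.5% DMSO, serum-free induction medium.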
# [9] = read-out: Hypoxia-inducible factor 1-alpha (Homo sapiens) (UniProt Q16665); experiment: LTEA_HepaRG_HIF1A: Life Technologies and Expression Analysis (LTEA) Assay for Hypoxia-inducible factor 1 (HIF1A) Trancription factor using HepaRG (AID 2283503)
# Method in brief: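 HIF1A transcript level read by qRT-PCR (ACTB, GAPDH, POLR2A normalization) after 48 h chemical exposure of HepaRG cultures. Eight half-log concentrations, top 100 uM, 0.5% DMSO vehicle, duplicates; bidirectional curve fit against DMSO baseline.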
# [10] = read-out: 3-Hydroxy-3-Methylglutaryl-CoA Synthase 2 (HMGCS2), HMGCS2 (gene 3158); experiment: LTEA_HepaRG_HMGCS2: Life Technologies and Expression Analysis (LTEA) Assay for 3-Hydroxy-3-Methylglutaryl-CoA Synthase 2 (HMGCS2) using HepaRG (AID 2283504)
# Method in brief: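 Differentiated human HepaRG cells were exposed in duplicate for 48 h in serum-free induction medium to eight concentrations (top 100 uM, half-log steps, 0.5% DMSO). HMGCS2 mRNA was quantified by TaqMan qRT-PCR, normalised to ACTB, GAPDH and POLR2A, then fitted bidirectionally against DMSO.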
# HGF (gene 3082) = experiment: LTEA_HepaRG_HGF: Life Technologies and Expression Analysis (LTEA) Assay for Hepatocyte Growth Facto (HGF) using HepaRG (AID 2283505)
# Method in brief: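 Differentiated human HepaRG cells in serum-free induction medium were exposed in duplicate for 48 h to eight concentrations (top 100 uM, half-log steps, 0.5% DMSO). HGF mRNA was quantified by qRT-PCR, normalized to ACTB, GAPDH and POLR2A.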
# [11] = read-out: Insulin Like Growth Factor 1 (IGF1), IGF1 (gene 3479); experiment: LTEA_HepaRG_IGF1: Life Technologies and Expression Analysis (LTEA) Assay for Insulin Like Growth Factor 1 (IGF1) using HepaRG (AID 2283506)
# Method in brief: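 Expression measured by TaqMan qRT-PCR on a Fluidigm array, with three housekeeping genes for normalisation, after 48 h treatment of HepaRG cells. Top concentration 100 uM with half-log steps, 0.5% DMSO vehicle, bidirectional fit.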
# [12] = read-out: Intercellular Adhesion Molecule 1 (ICAM1), ICAM1 (gene 3383); experiment: LTEA_HepaRG_ICAM1: Life Technologies and Expression Analysis (LTEA) Assay for Intercellular Adhesion Molecule 1 (ICAM1) using HepaRG (AID 2283507)
# Method in brief: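 Differentiated HepaRG cells in serum-free induction medium were exposed in duplicate for 48 h to eight half-log concentrations up to 100 uM in 0.5% DMSO. Transcript levels were measured by qRT-PCR normalized to ACTB, GAPDH and POLR2A; bidirectional fits relative to DMSO.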
# [13] = read-out: Insulin-like growth factor-binding protein 1 (IGFBP1), IGFBP1 (gene 3484); experiment: LTEA_HepaRG_IGFBP1: Life Technologies and Expression Analysis (LTEA) Assay for Insulin-like growth factor-binding protein 1 (IGFBP1) using HepaRG (AID 2283508)
# Method in brief: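 Differentiated human HepaRG cells in serum-free induction medium were exposed in duplicate for 48 h to eight concentrations, top 100 uM with half-log dilutions, in 0.5% DMSO. Transcript levels came from qRT-PCR normalised to ACTB, GAPDH and POLR2A, fitted bidirectionally against DMSO.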
# [14] = read-out: Interleukin 6 (IL6), IL6 (gene 3569); experiment: LTEA_HepaRG_IL6: Life Technologies and Expression Analysis (LTEA) Assay for Interleukin 6 (IL6) using HepaRG (AID 2283509)
# Method in brief: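 Changes in IL6 mRNA, up or down relative to 0.5% DMSO controls, were derived from concentration-response curves in human HepaRG cells treated for 48 h at up to 100 uM, with ACTB, GAPDH and POLR2A as normalizers.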
# [15] = read-out: Interleukin 6 Receptor (IL6R), IL6R (gene 3570); experiment: LTEA_HepaRG_IL6R: Life Technologies and Expression Analysis (LTEA) Assay for Interleukin 6 Receptor (IL6R) using HepaRG (AID 2283510);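 on AC50: TaqMan qRT-PCR signal normalized to ACTB GAPDH and POLR2A housekeeping genes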
# Method in brief: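 IL6R transcript level by qRT-PCR after 48 h chemical exposure (8-point, half-log, max 100 uM, 0.5% DMSO vehicle) of HepaRG cells in serum-free induction medium. Normalized to three housekeeping genes; curves fitted in both directions relative to DMSO.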
# [16] = read-out: Potassium channel subfamily K member 1 (KCNK1), KCNK1 (gene 3775); experiment: LTEA_HepaRG_KCNK1: Life Technologies and Expression Analysis (LTEA) Assay for Potassium channel subfamily K member 1 (KCNK1) using HepaRG (AID 2283511)
# Method in brief: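 Human HepaRG cultures receive test chemicals for 48 h in 0.5% DMSO, top concentration 100 uM with half-log dilutions. Induction or suppression of KCNK1 mRNA relative to DMSO is derived by bidirectional fitting of qRT-PCR data.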
# [17] = read-out: Keratin 19 (KRT19), KRT19 (gene 3880); experiment: LTEA_HepaRG_KRT19: Life Technologies and Expression Analysis (LTEA) Assay for Keratin 19 (KRT19) using HepaRG (AID 2283512)
# Method in brief: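 Differentiated human HepaRG cells, plated 48 h, were exposed in duplicate for 48 h in serum-free induction medium to eight half-log concentrations up to 100 uM in 0.5% DMSO. KRT19 mRNA was quantified by qRT-PCR, normalized to ACTB, GAPDH and POLR2A, and fitted bidirectionally versus DMSO.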
# [18] = read-out: JUN Transcription Factor, JUN (gene 3725); experiment: LTEA_HepaRG_JUN: Life Technologies and Expression Analysis (LTEA) Assay for JUN Transcription Factor using HepaRG (AID 2283513)
# Method in brief: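 mRNA measured by TaqMan qRT-PCR after 48 h chemical exposure of HepaRG cultures; normalization to three housekeeping genes. Duplicate eight-point half-log curves from 100 uM in 0.5% DMSO; gain or loss fitted against DMSO baseline.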
# Sequence of Hypoxia-inducible factor 1-alpha (Homo sapiens) (Q16665 whole entry, looked up): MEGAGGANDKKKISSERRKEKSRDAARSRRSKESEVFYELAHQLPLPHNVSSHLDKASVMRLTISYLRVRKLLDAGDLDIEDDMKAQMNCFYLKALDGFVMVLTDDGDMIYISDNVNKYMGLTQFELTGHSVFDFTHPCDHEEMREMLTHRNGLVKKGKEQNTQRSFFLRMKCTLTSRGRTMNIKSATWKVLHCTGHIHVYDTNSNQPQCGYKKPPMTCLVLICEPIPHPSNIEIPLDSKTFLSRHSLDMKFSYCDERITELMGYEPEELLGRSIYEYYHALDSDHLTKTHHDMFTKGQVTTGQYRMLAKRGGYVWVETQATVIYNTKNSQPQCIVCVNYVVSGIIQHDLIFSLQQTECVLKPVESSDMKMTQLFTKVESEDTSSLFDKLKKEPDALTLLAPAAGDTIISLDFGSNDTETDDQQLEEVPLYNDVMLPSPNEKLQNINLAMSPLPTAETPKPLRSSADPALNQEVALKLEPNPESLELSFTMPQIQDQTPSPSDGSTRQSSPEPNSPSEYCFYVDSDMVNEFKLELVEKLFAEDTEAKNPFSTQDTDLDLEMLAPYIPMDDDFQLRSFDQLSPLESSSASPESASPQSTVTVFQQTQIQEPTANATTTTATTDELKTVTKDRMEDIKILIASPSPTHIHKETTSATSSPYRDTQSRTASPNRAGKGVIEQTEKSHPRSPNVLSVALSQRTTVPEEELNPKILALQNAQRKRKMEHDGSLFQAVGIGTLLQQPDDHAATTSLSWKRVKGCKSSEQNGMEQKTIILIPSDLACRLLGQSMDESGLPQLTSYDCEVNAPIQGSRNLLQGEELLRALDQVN
compound,measurement,setting,value
CC(C)(OO)c1ccccc1,outcome,CYP3A5 (gene 1577),inactive
same,outcome,[1],inactive
same,outcome,[2],inactive
same,outcome,[3],inactive
same,outcome,[4],inactive
same,outcome,[5],inactive
same,outcome,[6],inactive
same,outcome,[7],inactive
same,outcome,[8],inactive
same,outcome,[9],inactive
same,outcome,[10],inactive
same,outcome,HGF (gene 3082),inactive
same,outcome,[11],inactive
same,outcome,[12],inactive
same,outcome,[13],inactive
same,outcome,[14],inactive
same,outcome,[15],inactive
same,outcome,[16],inactive
same,outcome,[17],inactive
same,outcome,[18],inactive
CC(=O)[O][Hg][c]1ccccc1,AC50,CYP3A5 (gene 1577),11 µM (active)
same,AC50,[1],13 µM (active)
same,AC50,[4],25.4 µM (active)
same,AC50,[5],23.1 µM (active)
same,AC50,[6],82.8 µM (active)
same,outcome,[7],inactive
same,AC50,[8],50 µM (active)
same,outcome,[9],inactive
same,AC50,[10],23.3 µM (active)
same,AC50,HGF (gene 3082),2.1 µM (active)
same,AC50,[11],23.1 µM (active)
same,AC50,[12],0.558 µM (active)
same,AC50,[13],4.6 µM (active)
same,AC50,[14],16 µM (active)
same,AC50,[15],20.6 µM (active)
same,outcome,[16],inactive
same,AC50,[17],4.54 µM (active)
same,AC50,[18],12.7 µM (active)
CCC(C)(C)c1ccc(O)c(C(C)(C)CC)c1,outcome,CYP3A5 (gene 1577),inactive
same,outcome,[1],inactive
same,outcome,[2],inactive
same,outcome,[3],inactive
same,outcome,[4],inactive
same,outcome,[5],inactive
same,outcome,[6],inactive
same,outcome,[7],inactive
same,outcome,[8],inactive
same,outcome,[9],inactive
same,outcome,[10],inactive
same,outcome,HGF (gene 3082),inactive
same,outcome,[11],inactive
same,outcome,[12],inactive
same,outcome,[13],inactive
same,outcome,[14],inactive
same,outcome,[15],inactive
same,outcome,[16],inactive
same,outcome,[17],inactive
same,outcome,[18],inactive
Oc1cccc2cccnc12,outcome,CYP3A5 (gene 1577),inactive
same,outcome,[1],inactive
same,outcome,[2],inactive
same,outcome,[3],inactive
same,outcome,[4],inactive
same,outcome,[5],inactive
same,outcome,[6],inactive
same,outcome,[7],inactive
same,outcome,[8],inactive
same,outcome,[10],inactive
same,outcome,HGF (gene 3082),inactive
same,outcome,[11],inactive
same,outcome,[12],inactive
same,outcome,[13],inactive
same,outcome,[14],inactive
same,outcome,[15],inactive
same,outcome,[16],inactive
same,outcome,[17],inactive
same,outcome,[18],inactive
